# Laboratory results reported in the supplement of paper PMC8728848.
# This is one part of a sample in which the strongest signals are shown more often than they occur.
# Experiments:
# Experiment in all cases: glycan array binding signal (z-score within array); higher = stronger binding
# Settings in all cases: glycan notation: IUPAC condensed, linker removed
# [1] = molecular target: Fuc(a1-2)Gal(b1-3)GlcNAc(b1-2)Man(a1-3)[Fuc(a1-2)Gal(b1-3)GlcNAc(b1-2)Man(a1-6)]Man(b1-4)GlcNAc(b1-4)[Fuc(a1-6)]GlcNAc
# In short: (§1)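 Glycan array binding is given as a within-array Z-score, which can be read as non-binding when negative. The arrays, 3228 of them, came from the Consortium for Functional Glycomics database and were retained only where the protein sequence was available. Z-scores were averaged across arrays of the same protein sequence at different concentrations or buffers and across linkers.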
# [2] = molecular target: Fuc(a1-2)Gal(b1-3)[Fuc(a1-4)]GlcNAc(b1-3)[Fuc(a1-3)[Gal(b1-4)]GlcNAc(b1-6)]Gal(b1-4)Glc
# In short: as §1
# [3] = molecular target: Fuc(a1-2)Gal(b1-3)[Fuc(a1-4)]GlcNAc(b1-3)[Gal(b1-4)GlcNAc(b1-6)]Gal(b1-4)Glc
# In short: as §1
# [4] = molecular target: Fuc(a1-2)Gal(b1-4)[Fuc(a1-3)]GlcNAc(b1-3)GalNAc
# In short: as §1
# [5] = molecular target: Fuc(a1-2)[Gal(a1-3)]Gal(b1-4)Glc
# In short: as §1
# [6] = molecular target: Fuc(a1-2)[Gal(a1-3)]Gal(b1-4)GlcNAc(b1-3)GalNAc
# In short: as §1
# [7] = molecular target: Fuc(a1-2)[GalNAc(a1-3)]Gal
# In short: as §1
# [8] = molecular target: Fuc(a1-2)[GalNAc(a1-3)]Gal(b1-3)GlcNAc(b1-3)GalNAc
# In short: as §1
# [9] = molecular target: Fuc(a1-2)[GalNAc(a1-3)]Gal(b1-4)[Fuc(a1-3)]GlcNAc
# In short: as §1
# [10] = molecular target: Fuc(a1-2)[GalNAc(a1-3)]Gal(b1-4)[Fuc(a1-3)]GlcNAc(b1-3)GalNAc
# In short: as §1
# [11] = molecular target: Fuc(a1-2)[GalNAc(b1-3)]Gal
# In short: as §1
# [12] = molecular target: Fuc(a1-3)[Gal(b1-4)]Glc6S
# In short: as §1
# [13] = molecular target: Fuc(a1-3)[Gal(b1-4)]GlcNAc(b1-3)GalNAc
# In short: as §1
# [14] = molecular target: Gal(b1-3)[Fuc(a1-4)]GlcNAc(b1-2)Man(a1-3)[Gal(b1-3)[Fuc(a1-4)]GlcNAc(b1-2)Man(a1-6)]Man(b1-4)GlcNAc(b1-4)GlcNAc
# In short: as §1
# [15] = molecular target: Gal(b1-3)[Fuc(a1-4)]GlcNAc(b1-2)Man(a1-3)[Gal(b1-3)[Fuc(a1-4)]GlcNAc(b1-2)Man(a1-6)]Man(b1-4)GlcNAc(b1-4)[Fuc(a1-6)]GlcNAc
# In short: as §1
# [16] = molecular target: Gal(b1-4)Glc6S
# In short: as §1
# [17] = molecular target: Gal(b1-4)GlcNAc(b1-2)[Gal(b1-4)GlcNAc(b1-4)]Man(a1-3)[GlcNAc(b1-4)][Gal(b1-4)GlcNAc(b1-2)Man(a1-6)]Man(b1-4)GlcNAc(b1-4)GlcNAc
# In short: as §1
# [18] = molecular target: Gal(b1-4)GlcNAc(b1-3)Gal(b1-4)[Fuc(a1-3)GlcNAc(b1-6)]Gal(b1-4)Glc
# In short: as §1
# [19] = molecular target: Gal3S6S(b1-4)GlcNAc6S
# In short: as §1
# [20] = molecular target: GalNAc(a1-3)GalNAc(b1-3)Gal(a1-4)Gal(b1-4)Glc
# In short: as §1
# [21] = molecular target: GalNAc(b1-6)GalNAc
# In short: as §1
# [22] = molecular target: Glc(a1-6)Glc(a1-6)Glc
# In short: as §1
# [23] = molecular target: GlcA(b1-3)GlcNAc
# In short: as §1
# [24] = molecular target: GlcNAc(a1-4)Gal(b1-4)GlcNAc(b1-3)Gal(b1-4)GlcNAc(b1-3)Gal(b1-4)GlcNAc
# In short: as §1
# [25] = molecular target: GlcNAc(b1-2)Man(a1-3)[GlcNAc(b1-2)Man(a1-6)]Man(b1-4)GlcNAc(b1-4)GlcNAc
# In short: as §1
# [26] = molecular target: GlcNAc(b1-3)Gal(b1-4)GlcNAc(b1-3)Gal(b1-4)GlcNAc
# In short: as §1
# [27] = molecular target: GlcNAc(b1-3)GalNAc
# In short: as §1
# [28] = molecular target: GlcNAc(b1-3)[GlcNAc(b1-4)][GlcNAc(b1-6)]GlcNAc
# In short: as §1
# [29] = molecular target: Kdn(a2-3)Gal(b1-3)GlcNAc
# In short: as §1
# [30] = molecular target: Man(a1-2)Man(a1-3)[Man(a1-2)Man(a1-6)]Man(a1-6)[Man(a1-2)Man(a1-2)Man(a1-3)]Man
# In short: as §1
# [31] = molecular target: Man(b1-4)GlcNAc
# In short: as §1
# [32] = molecular target: Neu5Ac(a2-3)Gal(b1-4)[Fuc(a1-3)]GlcNAc(b1-3)GalNAc
# In short: as §1
# [33] = molecular target: Neu5Ac(a2-3)[GalNAc(b1-4)]Gal(b1-4)GlcNAc
# In short: as §1
# [34] = molecular target: Neu5Ac(a2-6)Gal(b1-4)GlcNAc
# In short: as §1
# [35] = molecular target: Neu5Ac(a2-8)Neu5Ac(a2-8)Neu5Ac
# In short: as §1
binder,measurement,setting,value
"pullulanase (Streptococcus pyogenes), Q8KLP1 (protein) MKKKVNQGSKRYQYLLKKWGIGFVIAATGTVMLGCIPSILTHQVAAKTIVGLARDEAQQGDGNAKSGDGFQSSSKEAKPVLDSSSANPASIAEHHLRMHFKTLPAGESLGSLGLWVWGDVDQPSKDWPNGAITMTKAKKDDYGYYLDVPLAAKHRQQVSYLINNKAGENLSKDQHIPLLTPKMNEVWIDENYHAHAYRPLKKGYLRINYHNQSGHYDNLAVWTFKDVKTPTTDWPNGLDLSHKGPYGAYVDVPLKEGANEIGFLILDKSKTGDAIKVQPKDYLFKELDNHTQVFVKDTDPKVYNNPYYIDQVSLKGAEQTTPNEIKAIFTTLDGLDEDAVKQNIKITDKAGKTVAIDELTLDKDKSVMTLKGDFKAQGAVYTVTFGEVSQVARQSWQLKDKLYAYDGELGATLAKDGSVDLALWSPSADSVKVVVYDKQDQTKVVGQADLTKSDKGVWRAHLTSDSVKGISDYTGYYYLYEITRGQEKVMVLDPYAKSLAAWNDATATDDIKTAKAAFIDPSKLGPTGLDFAKINNFKKREDAIIYEAHVRDFTSDKALEGKLTHPFGTFSAFVEQLDYLKDLGVTHVQLLPVLSYFYANELDKTRSTAYTSSDNNYNWGYDPQHYFALSGMYSANPNDPALRIAELKNLVNEIHKRGMGVIFDVVYNHTARTYLFEDLEPNYYHFMNADGTARESFGGGRLGTTHAMSRRILVDSITYLTREFKVDGFRFDMMGDHDAAAIEQAFKAAKAINPNTIMIGEGWRTYQGDEGKKEIAADQDWMKATNTVGVFSDDIRNTLKSGFPNEGTAAFITGGAKNLEGLFKTIKAQPSNFEADAPGDVVQYIAAHDNLTLHDVIAKSINKDPKVAEEEIHKRIRLGNTMILTAQGTAFIHSGQEYGRTKQLLNPDYKTKVSDDKVPNKATLIDAVAQYPYFIHDSYDSSDAVNHFDWAKATDSIAHPISNQTKAYTQGLIALRRSTDAFTKATKAEVDRDVTLITQAGQDGIQQEDLIMGYQTVASNGDRYAVFVNADNKTRKVVLPQAYRYLLGAQVLADAEQVGVTAIAKPKGVQFTKEGLTIDGLTALVLKVSSKTANPSQQKSQTDNHQTKTPDGSKDLDKSLMTRPKRAKTNQKLPKTGEAPSKGLLAAGVALLLLAISLLMKRQKD",glycan array binding signal (z-score),[1],1.26
same,glycan array binding signal (z-score),[2],4.09
same,glycan array binding signal (z-score),[3],-1.13
same,glycan array binding signal (z-score),[4],3.14
same,glycan array binding signal (z-score),[5],-0.403
same,glycan array binding signal (z-score),[6],-0.009
same,glycan array binding signal (z-score),[7],-0.236
same,glycan array binding signal (z-score),[8],2.51
same,glycan array binding signal (z-score),[9],-0.025
same,glycan array binding signal (z-score),[10],1.05
same,glycan array binding signal (z-score),[11],-0.628
same,glycan array binding signal (z-score),[12],-0.252
same,glycan array binding signal (z-score),[13],0.189
same,glycan array binding signal (z-score),[14],6.24
same,glycan array binding signal (z-score),[15],2.86
same,glycan array binding signal (z-score),[16],-0.375
same,glycan array binding signal (z-score),[17],0.829
same,glycan array binding signal (z-score),[18],-0.926
same,glycan array binding signal (z-score),[19],-0.367
same,glycan array binding signal (z-score),[20],-1.28
same,glycan array binding signal (z-score),[21],-0.145
same,glycan array binding signal (z-score),[22],2.49
same,glycan array binding signal (z-score),[23],2.61
same,glycan array binding signal (z-score),[24],0.594
same,glycan array binding signal (z-score),[25],-0.014
same,glycan array binding signal (z-score),[26],-1.14
same,glycan array binding signal (z-score),[27],0.154
same,glycan array binding signal (z-score),[28],-0.834
same,glycan array binding signal (z-score),[29],-0.039
same,glycan array binding signal (z-score),[30],0.204
same,glycan array binding signal (z-score),[31],0.398
same,glycan array binding signal (z-score),[32],2.87
same,glycan array binding signal (z-score),[33],-0.879
same,glycan array binding signal (z-score),[34],2.52
same,glycan array binding signal (z-score),[35],-0.738
